PMC4552634, “A New Set of Chemical Starting Points with Plasmodium falciparum Transmission-Blocking Potential for Antimalarial Drug Discovery” (PLoS ONE, 2015)
Like-named read-outs stand apart in the source and are kept apart here. Screen size: about 13,000 compounds; about 3,200 (25%) showed an effect of 50% or more. The list shows a part of the results.

Test system: P. falciparum stage V gametocytes
Set-up: BacTiter-Glo ATP luminescence viability of purified stage V gametocytes in 384-well plates, per cent inhibition versus DMSO
Settings: 48 h, 5 µM, inhibitor

Q: Which “% Inhibition” value does the source give for CS(=O)(=O)c1ccc(CNCc2cccc(-c3cccc(-c4nc5ccc(F)cc5[nH]4)c3)c2)cc1 [TCMDC-132907] here?
A: -11.65%

Q: Which “% Inhibition” value does the source give for O=C(Nc1ccccc1)N(Cc1ccccc1-c1cccc(CNC2CCCC2)c1)C1CCN(Cc2ccccc2)CC1 [TCMDC-140581] here?
A: 108.7%

Q: Which “% Inhibition” value does the source give for COc1ccccc1NC(=O)Nc1cccc(-c2cccc(-c3nc4c(C)cccc4[nH]3)c2)c1 [TCMDC-133204] here?
A: -4.891%

Q: Which “% Inhibition” value does the source give for O=C(NCCCN1CCOCC1)c1ccc(-c2cccc(NC(=O)c3ccc(Cl)c(Cl)c3)c2)cc1 [TCMDC-133693] here?
A: -20.47%

Q: For COc1ccc(C(C(=O)NC2CCN(C[C@H](O)c3ccnc4ccc(OC)cc34)CC2)N2CCN(Cc3ccccc3)CC2)cc1 (stereo partly drawn) [TCMDC-140987], which “% Inhibition” value is on record?
A: -16.46%

Q: For CCN(CC)C(=O)C1CCCN(C(=O)Nc2cc(C(F)(F)F)cc(C(F)(F)F)c2)C1 (stereo not drawn) [TCMDC-124042], which “% Inhibition” value is on record?
A: -75.6%

Q: How did the “% Inhibition” value turn out when Cc1cc(CNCCCCCCNCc2cccc([N+](=O)[O-])c2)ccc1O [TCMDC-140413] was run?
A: 32.63%

Q: With CC1CCCN(C(=O)C(C)Nc2cc(Cl)ccc2N2CCOCC2)C1 (stereo not drawn) [TCMDC-125110] as the molecule, how does the “% Inhibition” value read?
A: 85%

Q: O=C(NOCc1ccccc1)c1cc(Cl)ccc1O [TCMDC-131603] was tested. Which “% Inhibition” value did it give?
A: 3.846%

Q: For COCCNC(=O)C1CCN(C(c2ccc(Cl)cc2)c2ccc(Cl)cc2)CC1 [TCMDC-135519], which “% Inhibition” value is on record?
A: -9.136%

Q: With CC(Nc1ccc2c(c1)CCC2)C(=O)Nc1cc(C(F)(F)F)ccc1N1CCOCC1 (stereo not drawn) [TCMDC-124858] as the molecule, how does the “% Inhibition” value read?
A: 33.49%

Q: With Nc1cc(-c2ccc3c(N)nccc3c2)ccc1Cl [TCMDC-136895] as the molecule, how does the “% Inhibition” value read?
A: -23.38%

Q: CC(Nc1nncc(-c2cccc(F)c2)n1)c1ccc(F)cc1 (stereo not drawn) [TCMDC-124683] was tested. Which “% Inhibition” value did it give?
A: -23.73%

Q: How did the “% Inhibition” value turn out when Cc1nc(-c2cccc3c(NC(=O)N4CCc5cc6nccc(N7CCN(C)CC7)c6cc54)cccc23)no1 [TCMDC-139370] was run?
A: -51.93%

Q: With COc1ccc(NC(=O)[C@H](CC(C)C)Nc2cc(C)nc(NCCc3ccc(F)cc3)n2)cc1 [TCMDC-134793] as the molecule, how does the “% Inhibition” value read?
A: 11.38%

Q: Which “% Inhibition” value does the source give for NC(Cc1cccc(I)c1)C(=O)NCC1CCCO1 (stereo not drawn) [TCMDC-141273] here?
A: -21.09%

Q: For CC(C)(NCc1ncc[nH]1)c1nc(-c2ccc(Cl)c(O)c2)c(-c2ccncc2)[nH]1 [TCMDC-140686], which “% Inhibition” value is on record?
A: -7.541%

Q: How did the “% Inhibition” value turn out when O=C(O)C(F)(F)F.O=C1CCCN1CCCNCc1cccc(-c2ccc(-c3nc4cc(C(F)(F)F)ccc4[nH]3)s2)c1 [TCMDC-132757] was run?
A: -29.57%

Q: How did the “% Inhibition” value turn out when CN(C)c1cc2c(Nc3ccc4nc(Cc5ccccc5)[nH]c4c3)ncnc2cn1 [TCMDC-137304] was run?
A: -2.875%

Q: With COCCNCc1cccc(-c2ccc3c(Nc4ccc(Oc5cccnc5)cc4)ccnc3c2)c1 [TCMDC-138487] as the molecule, how does the “% Inhibition” value read?
A: 75%

Q: Which “% Inhibition” value does the source give for Cc1cnccc1/C=C/c1cccc(OCCCN2CCc3ccc(S(C)(=O)=O)cc3CC2)c1 [TCMDC-135876] here?
A: 29.22%

Q: With O=C(/C=C/c1ccccc1O)NC1CCC(CN2CCC(c3c[nH]c4ccccc34)CC2)CC1 (stereo not drawn) [TCMDC-139705] as the molecule, how does the “% Inhibition” value (% Inhibition) read?
A: 20.65%

Q: With Cn1cncc1C(=O)Nc1ccc(-c2cccc(-c3nc4ccc(C(F)(F)F)cc4[nH]3)c2)cc1 [TCMDC-137062] as the molecule, how does the “% Inhibition” value read?
A: -23.24%

Q: O=C(NCC1CCN(Cc2cccc(C(F)(F)F)c2)C1)c1cc(-c2cccc(F)c2)cs1 (stereo not drawn) [TCMDC-134484] was tested. Which “% Inhibition” value did it give?
A: 54.37%

Q: CCN(CCCN1CCCCC1)c1cc(C)nc(Nc2cccc3c2CCCC3)n1 [TCMDC-132431] was tested. Which “% Inhibition” value did it give?
A: 65.25%

Q: For CC1CCc2sc(-c3nnc(SC(C)C(=O)N4CCCC4)o3)cc2C1 (stereo not drawn) [TCMDC-124867], which “% Inhibition” value is on record?
A: 8.673%

Q: Which “% Inhibition” value does the source give for Cc1ccc(S(=O)(=O)n2cc(-c3ccnc(N)c3)c3cc(Br)cnc32)cc1 [TCMDC-134306] here?
A: -5.282%

Q: For O=C(/C=C/c1ccc(Cl)c(Cl)c1)NCCCCCN1CCC(NC(=O)c2ccc([N+](=O)[O-])cc2)CC1 [TCMDC-135843], which “% Inhibition” value is on record?
A: 15.45%

Q: How did the “% Inhibition” value turn out when NCC(=O)Nc1cccc(Nc2nccc(-c3c(-c4cccc(NC(=O)c5ccccc5)c4)nn4ccccc34)n2)c1 [TCMDC-135671] was run?
A: -11.23%

Q: For CCCn1cnc2cc(C(=O)Nc3ccc(-c4cccc(CN(C)C)c4)cc3)ccc2c1=O [TCMDC-132363], which “% Inhibition” value is on record?
A: 8.061%

Q: How did the “% Inhibition” value turn out when NCCCCc1c(-c2ccc(Cl)c(Cl)c2)[nH]c2ccc(Cl)cc12 [TCMDC-125841] was run?
A: 97.12%

Q: Which “% Inhibition” value does the source give for COc1ccc2nccc([C@@H](O)CN3CCC(NCc4cc5cccc6c5n(c4=O)CCC6)CC3)c2c1 [TCMDC-140735] here?
A: -18.38%

Q: Which “% Inhibition” value (% Inhibition) does the source give for O=C(/C=C/c1ccccc1Cl)NC1CCC(CN2CCC(c3c[nH]c4ccccc34)CC2)CC1 (stereo not drawn) [TCMDC-139699] here?
A: 83.67%

Q: Which “% Inhibition” value does the source give for CCN(CC)c1nc(N)c2c(N)nc3c(c2c1C#N)C(=O)CN3Cc1ccccc1 [TCMDC-125024] here?
A: 94.19%

Q: How did the “% Inhibition” value turn out when COc1ccc2nccc([C@@H](O)CN3CCC(NCc4cc5oc(=O)[nH]c5cc4Cl)CC3)c2c1 [TCMDC-141121] was run?
A: -3.584%

Q: Which “% Inhibition” value does the source give for Cc1cccc2nc(-c3ccc(-c4cccc(NC(=O)C(C)CN(C)C)c4)s3)[nH]c12 (stereo not drawn) [TCMDC-137116] here?
A: 33.05%

Q: With O=C(C=Cc1ccccc1C(F)(F)F)NC1CCC(CN2CCC(c3c[nH]c4ccccc34)CC2)CC1 (stereo not drawn) [TCMDC-139903] as the molecule, how does the “% Inhibition” value (% Inhibition) read?
A: 54.81%

Q: With COCCNCc1ccc(-c2ccc(CN(C(=O)Nc3ccccc3)C3CCN(Cc4ccccc4)CC3)cc2)cc1 [TCMDC-140600] as the molecule, how does the “% Inhibition” value read?
A: 51.26%

Q: How did the “% Inhibition” value (% Inhibition) turn out when O=C(C=Cc1ccccc1C(F)(F)F)NC1CCC(CN2CCC(c3c[nH]c4ccccc34)CC2)CC1 (stereo not drawn) [TCMDC-139915] was run?
A: 18.99%

Q: For COc1cc(-c2nc(C(C)(C)CN)[nH]c2-c2ccncc2)ccc1Br [TCMDC-140674], which “% Inhibition” value is on record?
A: -82.82%

Q: O=C(/C=C/c1ccccc1O)NC1CCC(CN2CCC(c3c[nH]c4ccccc34)CC2)CC1 (stereo not drawn) [TCMDC-139720] was tested. Which “% Inhibition” value (% Inhibition) did it give?
A: 84.95%

Q: COc1cc(C(=O)N2CCOC(CCN3CCC4c5ccccc5CC43)(c3ccc(Cl)c(Cl)c3)C2)cc(OC)c1OC (stereo not drawn) [TCMDC-135567] was tested. Which “% Inhibition” value did it give?
A: -73.24%

Q: With CC(=O)N(C)C1CCN(Cc2ccc(-c3ccc(-c4nc5ccc(F)cc5[nH]4)s3)cc2)C1 (stereo not drawn) [TCMDC-133895] as the molecule, how does the “% Inhibition” value read?
A: -2.042%

Q: For O=C(NC1CCN(Cc2ccsc2)CC1)c1ccc(-c2cccc(C(F)(F)F)c2)s1 [TCMDC-134366], which “% Inhibition” value is on record?
A: 17.83%

Q: C=C(C)Cn1cc(C2CCN(CCCCNC(=O)c3sc(-c4ccc(Cl)cc4Cl)nc3CO)CC2)c2ccccc21 [TCMDC-138873] was tested. Which “% Inhibition” value did it give?
A: -30.06%

Q: Which “% Inhibition” value does the source give for CC(CN1CCN(C)CC1)C(=O)Nc1cccc(-c2ccc(-c3nc4ccccc4[nH]3)s2)c1 (stereo not drawn) [TCMDC-137142] here?
A: -55.57%

Q: With COc1cccc(NC(=O)c2ccc(NCCCN3CCC(C)CC3)c([N+](=O)[O-])c2)c1 [TCMDC-125690] as the molecule, how does the “% Inhibition” value read?
A: 0.09701%

Q: Which “% Inhibition” value does the source give for Cc1cc(=O)[nH]c(-n2nc(C)cc2NC(=O)CC(c2ccccc2)c2ccccc2)n1 [TCMDC-124944] here?
A: -15.6%

Q: Cc1[nH]c2ccc(-c3ccc(OC(F)(F)F)cc3)cc2c(=O)c1C#N [TCMDC-136129] was tested. Which “% Inhibition” value did it give?
A: 23.98%

Q: With Cc1nc(N)nc(N)c1-c1cccc(Cl)c1 [TCMDC-137375] as the molecule, how does the “% Inhibition” value read?
A: 13.21%

Q: How did the “% Inhibition” value turn out when N#Cc1cccc(C(=O)NC2CCN(c3ccnc(Nc4ccc(F)cc4)n3)C2)c1 (stereo not drawn) [TCMDC-133593] was run?
A: 17.79%

Q: How did the “% Inhibition” value turn out when O=C(NC1CCN(Cc2ccccc2)CC1)c1csc2nc(-c3ccc(Cl)cc3)cn12 [TCMDC-133071] was run?
A: -8.625%

Q: Which “% Inhibition” value does the source give for O=C(NCc1ccc(F)cc1)Nc1ccc(-c2cccc(-c3nc4ccc(C(F)(F)F)cc4[nH]3)c2)cc1 [TCMDC-133298] here?
A: -50.83%

Q: Which “% Inhibition” value does the source give for CC(CCNc1c2ccccc2nc2ccccc12)N1CCN(C)CC1 (stereo not drawn) [TCMDC-138011] here?
A: 98.03%

Q: With CCNc1cc(C(=O)N[C@@H](Cc2ccccc2)[C@H](O)CNC2CC3CCC2C3)cc(N2CCCCS2(=O)=O)c1 (stereo partly drawn) [TCMDC-135107] as the molecule, how does the “% Inhibition” value read?
A: 91.01%

Q: For CN(C)CCNc1ncnc2c1[nH]c1ccc(Br)cc12 [TCMDC-124584], which “% Inhibition” value is on record?
A: 3.603%

Q: For CCc1cn2c3c(cc(C(=O)N[C@@H](Cc4cc(F)cc(F)c4)[C@H](O)CNC4CCCCC4)cc13)N(C)S(=O)(=O)CC2 [TCMDC-135672], which “% Inhibition” value is on record?
A: 90.03%

Q: How did the “% Inhibition” value turn out when CCC(Cc1cnc2nc(N)nc(N)c2n1)c1ccc(C(=O)N[C@@H](CCC(=O)O)C(=O)O)cc1 (stereo partly drawn) [TCMDC-137768] was run?
A: -32.96%

Q: For O=C(/C=C/c1ccccc1Cl)NC1CCC(CN2CCC(c3c[nH]c4ccccc34)CC2)CC1 (stereo not drawn) [TCMDC-139714], which “% Inhibition” value (% Inhibition) is on record?
A: 34.23%

Q: For O=C(C=Cc1ccccc1Br)NC1CCC(CN2CCC(c3c[nH]c4ccccc34)CC2)CC1 (stereo not drawn) [TCMDC-139917], which “% Inhibition” value (% Inhibition) is on record?
A: 13.62%

Q: For O=C(C=Cc1ccccc1Br)NC1CCC(CN2CCC(c3c[nH]c4ccccc34)CC2)CC1 (stereo not drawn) [TCMDC-139905], which “% Inhibition” value (% Inhibition) is on record?
A: 19.58%

Q: With O=C(C=Cc1cccc(Cl)c1Cl)NC1CCC(CN2CCC(c3c[nH]c4ccccc34)CC2)CC1 (stereo not drawn) [TCMDC-139920] as the molecule, how does the “% Inhibition” value (% Inhibition) read?
A: -3.877%

Q: Which “% Inhibition” value does the source give for COc1ccc2ncc(C#N)c(CCN3CCC(NCc4ccc5c(c4)OCCO5)CC3)c2c1 [TCMDC-135664] here?
A: 6.84%
